# KDM5B inh – Primary screen for KDM5B Histone Demethylases FDH-coupled qHTS | Lysine-specific demethylase 5B (Homo sapiens), Q9UGL1 | KDM5B demethylase, FDH-coupled NADH fluorescence (FDH is formaldehyde dehydrogenase) | Potency, µM (top dose mostly 57.7 µM), most hits filed as inhibitors | 2.6% of 220,000 active | AID 1347165, 2019; active = well fitted inhibition curve with a large enough effect; also: 0% is about no effect; nearly all actives have a fitted effect of over 70% in size
# Target sequence (Q9UGL1 whole entry, looked up): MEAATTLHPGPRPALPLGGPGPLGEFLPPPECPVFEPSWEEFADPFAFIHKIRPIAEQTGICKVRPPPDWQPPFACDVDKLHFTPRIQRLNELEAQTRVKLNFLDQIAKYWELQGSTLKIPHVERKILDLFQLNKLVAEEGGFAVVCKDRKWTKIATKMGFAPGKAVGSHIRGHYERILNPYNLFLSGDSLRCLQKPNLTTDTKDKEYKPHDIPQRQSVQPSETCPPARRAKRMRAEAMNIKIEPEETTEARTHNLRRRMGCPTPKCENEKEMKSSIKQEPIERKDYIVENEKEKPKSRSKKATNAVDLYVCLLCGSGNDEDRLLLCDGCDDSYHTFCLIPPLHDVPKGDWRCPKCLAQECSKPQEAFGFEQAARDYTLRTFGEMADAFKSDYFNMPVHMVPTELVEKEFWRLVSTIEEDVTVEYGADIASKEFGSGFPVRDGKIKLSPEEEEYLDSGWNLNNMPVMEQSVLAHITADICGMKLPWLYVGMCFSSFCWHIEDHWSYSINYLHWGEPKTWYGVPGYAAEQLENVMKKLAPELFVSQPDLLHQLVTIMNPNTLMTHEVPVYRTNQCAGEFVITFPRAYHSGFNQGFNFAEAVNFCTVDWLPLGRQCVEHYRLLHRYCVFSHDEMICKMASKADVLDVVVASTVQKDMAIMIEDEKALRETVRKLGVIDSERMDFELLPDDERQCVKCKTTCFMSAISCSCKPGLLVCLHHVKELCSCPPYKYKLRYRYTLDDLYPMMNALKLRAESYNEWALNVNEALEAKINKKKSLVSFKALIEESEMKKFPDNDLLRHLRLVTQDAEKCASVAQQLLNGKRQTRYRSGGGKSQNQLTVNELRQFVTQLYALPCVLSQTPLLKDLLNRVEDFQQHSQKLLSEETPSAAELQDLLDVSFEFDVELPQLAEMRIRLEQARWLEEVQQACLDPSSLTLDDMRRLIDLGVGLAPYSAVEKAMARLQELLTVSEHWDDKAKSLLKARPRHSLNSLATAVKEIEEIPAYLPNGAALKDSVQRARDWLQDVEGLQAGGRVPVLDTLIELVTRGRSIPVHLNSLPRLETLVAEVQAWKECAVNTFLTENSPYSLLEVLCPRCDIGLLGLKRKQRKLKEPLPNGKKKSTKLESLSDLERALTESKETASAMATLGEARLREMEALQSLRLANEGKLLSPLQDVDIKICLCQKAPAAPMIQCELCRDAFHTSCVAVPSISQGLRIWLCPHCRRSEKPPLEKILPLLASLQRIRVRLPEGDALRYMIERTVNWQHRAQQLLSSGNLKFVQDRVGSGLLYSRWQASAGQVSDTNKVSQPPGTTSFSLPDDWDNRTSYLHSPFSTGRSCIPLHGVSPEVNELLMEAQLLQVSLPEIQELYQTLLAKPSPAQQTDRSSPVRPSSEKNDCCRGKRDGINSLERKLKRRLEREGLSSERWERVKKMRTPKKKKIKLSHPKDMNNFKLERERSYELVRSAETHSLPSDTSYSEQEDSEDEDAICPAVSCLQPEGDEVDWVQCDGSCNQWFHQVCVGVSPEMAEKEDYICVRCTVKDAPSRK
#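 Inhibition is measured as reduced NADH fluorescence generation from FDH coupling to formaldehyde release. Truncated KDM5BΔAP at 200 nM final acts on H3K4me3 peptide (12.5 µM in substrate mix) in pH 7.5 HEPES buffer with Tween-20, 30 min, room temperature.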
# * marks the source's active call; other numbers are inactive results; i = inactive. The full list was thinned out, with hits kept by preference. Potency is read from the fitted curve at half-maximal effect.
SMILES,KDM5B inh
CCOc1cccc2cc(C(=O)N3CCCCCC3)c(=O)oc12,i
Cc1ccccc1C(=O)N1CCC2(CC1)N=C(c1cccc(Br)c1)NO2,i
O=C(c1[nH]nc2c1CCc1ccccc1-2)N1CCC(c2noc(-c3ccccn3)n2)C1 (stereo not given),i
CCOc1ccccc1NC(=O)Nc1cc(C)c2nc(NC(C)=O)sc2c1,i
CC(c1cccs1)N(C)C(=O)Cc1c[nH]c2ccccc12 (stereo not given),i
N#Cc1cccc(CN2CCN(c3oc(C4CC4)nc3C#N)CC2)c1,i
CNC(=O)c1ccc2c(c1)n(Cc1ccc(OC)cc1)c(=O)c1ccnn12,i
CC1(CCCCc2ccccc2)COc2ccc(C(=O)NCc3cccnc3)cc2N1 (stereo not given),28µM*
O=C(NCCc1ccccc1)c1cc2n(n1)CC(c1ccc(Cl)cc1)OC2 (stereo not given),i
Fc1ccc(Cc2nc3nccc(-c4cccnc4)n3n2)cc1,i
O=C(NC1CC1)c1ccc2nnc(C3CC3)n2c1,100µM*
CCC(Cn1ccnc1)NC(=O)c1cccc(NCc2ccc(F)cc2)c1 (stereo not given),20µM*
CCCn1c(=O)c2sc(N3CCCC3)nc2n(CC(=O)Nc2cc(C)ccc2OC)c1=O,i
O=C(NC1CC(c2nnc(CO)n2C2CC2)C1)c1csc(-c2ccccc2)n1 (stereo not given),i
CC(=O)c1cccc(NC(=S)NNC(=O)c2ccc(-c3ccccc3)cc2)c1,i
Cc1ccc(NC(=O)c2ccc3nc(Cc4ccccc4)oc3c2)cc1F,i
O=C(NCc1ccccc1)c1nc2c(o1)CCN(Cc1ccc(F)c(Cl)c1)CC2,28µM*
CN1CCN(C(=O)c2cnc(N3CCOCC3)c3ccccc23)CC1,i
CC1(c2ccccc2)CCCN(C(=O)c2cnc(-c3cccnc3)nc2)C1 (stereo not given),i
Cc1cc(C)cc(N(C(=O)c2ccc3c(c2)OCO3)C2C=CS(=O)(=O)C2)c1 (stereo not given),i
CCOc1ccc(CC(=O)NNC(=S)NCCOC)cc1OCC,i
CC(C)CCNC(=O)c1cc2cc(N(C)S(C)(=O)=O)ccc2s1,i
Cc1noc(-c2cccc(F)c2)c1C(=O)NCCc1cccc(Cl)c1,i
CC(C)CNc1ccc2c(n1)C(C)(C(=O)N1CCOCC1)CN(Cc1ccccc1)C2 (stereo not given),32µM*
CC(C)CC(=O)NCCc1ccccn1,i
SMILES,KDM5B inh
COc1cccc(/C(O)=C2\C(=O)C(=O)N(CCc3ccccc3)C2c2ccc(O)cc2)c1 (stereo not given),i
CCOC(=O)CN1CCN(C(=O)CCc2cc3cc(OC)ccc3[nH]c2=O)CC1,32µM*
Cc1ccc(NC(=O)CN(C)C(=O)CCc2ncc(-c3ccc(C)c(C)c3)o2)cc1,i
O=C(Nc1ccc(Cl)cc1Cl)c1c[nH]c2cccnc12,i
Cc1ccc(CC(=O)N2CCN(C(=O)C3CCCO3)CC2)cc1 (stereo not given),i
Cn1ncc2c(C(=O)NC3CC3)cc(-c3cc(Cl)cc(Cl)c3)nc21,i
N#Cc1ccccc1COC(=O)c1ccc(N2CCOCC2)nc1,i
O=C(Nc1cccc(F)c1)Nc1ccnn1C1CCN(C(=O)CCN2CCCO2)CC1,i
O=C(NCc1ccncc1)c1cc(C2CC2)nc2onc(C3CCCN3)c12 (stereo not given),79µM*
O=c1oc2ccc(Cl)cc2cc1-c1csc(Nc2ccc(F)cc2)n1,i
CCN(CC)c1ccc(NC(=O)CCc2c[nH]c3ccccc23)cc1,i
COC[C@@H]1CN(c2cnccn2)C[C@H]1C(=O)NCCc1ccncc1,25µM*
CC(C(=O)Nc1cccc(Cl)c1)N1CCN(c2ccc([N+](=O)[O-])c3cnccc23)CC1 (stereo not given),i
COc1ccc(CCC(=O)N2CCN(c3ccc(OC)cc3)CC2)cc1,i
COc1ccc(C(=O)N2CCC(N3CCCNC3=O)CC2)cc1,i
Cc1cnc2c(S(=O)(=O)N3CCCCC3C(N)=O)cccc2c1 (stereo not given),i
Cc1cccc(Cn2cccc2CNC(=O)NC23CC4CC(CC(C4)C2)C3)c1,i
COc1ccc(NC(=O)O[C@@H]2CO[C@H]3[C@@H]2OC[C@@H]3NS(=O)(=O)c2ccc(NC(C)=O)cc2)cc1,i
CNC(=O)[C@@H]1CN(C(=O)c2cc3cc(OC)ccc3[nH]2)C[C@H]1CO,22µM*
COc1cc2ncnc(NCc3ccc4c(c3)OCO4)c2cc1OC,i
O=C(O)c1cc(Cl)c(Cl)c(Cl)c1,i
COCCC(=O)N[C@@H]1CN(c2ccncn2)C[C@H]1CN(C)C,i
CCc1noc(-c2cccn3c(CNC(=O)c4cc(C)ccc4C)nnc23)n1,10µM*
Cc1noc2c(Nc3ccncc3)cc(-c3ccc(F)cc3)nc12,28µM*
Cc1ccc(C(=O)NCc2nc(C)cs2)c(C)c1,i
SMILES,KDM5B inh
COc1cccc(N2CCN(c3nc(C(=O)NCc4ccccc4F)cs3)CC2)c1,i
COc1ccc(N2CC3CCC(C2)N3Cc2ccc(Cl)cc2)cc1,i
Cc1cc(-n2cccc2)ccc1Br,i
O/N=C/c1ccccc1OCc1ccccc1,i
CN(C)S(=O)(=O)N1CCCC(c2nc(-c3ccccc3)no2)CCNC(=O)CC1 (stereo not given),i
Cc1[nH]c2ccc(F)cc2c1C(=O)CCl,i
CCn1nccc1C(=O)N1CCN(c2cc(-c3ccccc3)[nH]n2)CC1,i
CCOC(=O)C1CCN(Cc2nnc3cc(-c4nc(-c5ccccc5)no4)ccn23)CC1,i
CCOc1ccccc1CN1CCCCCCNC(=O)CC1c1ccccc1 (stereo not given),i
CN(C)C[C@@H]1CN(c2ccncn2)C[C@H]1NC(=O)c1ccc2ncccc2c1,i
O=C(CC(c1cccc(F)c1)c1cn(Cc2ccccc2)c2ccc([N+](=O)[O-])cc12)N1CCCC1 (stereo not given),i
c1ccc(-c2cc3c(cn2)NCCN(Cc2ccccn2)C3)cc1,35µM*
O=C1c2cnc(-c3cccc(O)c3)nc2OCCN1c1cccc(C(F)(F)F)c1,i
O=C1c2cc(N3CCOCC3)nc(-c3cccc(F)c3)c2CN1CC1CC1,35µM*
O=C(Nc1ccc(Cl)c(C(F)(F)F)c1)c1ccccc1,i
Cc1cc(C(F)F)nn1Cc1nc2c3c4c(sc3ncn2n1)CC(C(C)(C)C)CC4 (stereo not given),i
CCNC(=O)CSc1ncnc2cc(-c3ccc(F)cc3)sc12,i
Cc1ccccc1C(=O)N[C@@H](C)C(=O)O,i
Cc1nn2c(c1-c1ccccc1Oc1ccccc1)N(C(=O)c1cccc(C#N)c1)CCC2,i
O=C(CCCN1C(=O)C(c2ccccc2)Oc2cccnc21)NCc1ccccc1 (stereo not given),i
CCCS(=O)(=O)N1CC[C@@H](CC(=O)O)[C@@H](CC2=NCCc3cc(OC)ccc32)C1,32µM*
Cc1ccc(C)c(S(=O)(=O)NCCc2ccc(Cl)cc2)c1,i
COc1ccc(NC(=O)c2ccc3c(c2)OCC(=O)N3)cc1,i
